Experimental findings from PubChem BioAssay AID485313 (National Center for Advancing Translational Sciences (NCATS), 2010) are described below.

Hit rate of the full screen: of about 320,000 compounds, about 7,600 (2.4%) were called active. Inconclusive results (about 3%) are left out. The call rests on the fitted dose curve; in most records, active means well fitted activation curve with a large enough effect; inconclusive means small, poorly fitted or top-dose-only effect; inactive means no such curve, though single readings can be large or run the other way. The list comes from a sample in which actives are over-represented; it also holds similar structures and randomly drawn compounds. Entries that show only a call come without a potency.
Potency means the concentration at half of the fitted maximal effect.

A short description of the experiment: qHTS Assay for NPC1 Promoter Activators. Further: nearly all actives have a fitted effect of over 60% in size. The note with it: Huh7 NPC1 promoter luciferase reporter, 24 h; series mostly up to 9.22 µM. In short, it runs like this:
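Luminescence read-out of NPC1 promoter-driven luciferase in stably transfected Huh7 cells; compounds delivered in DMSO and left 24 h at 37C, 5% CO2, qHTS titration format.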
In general terms: In qHTS, concentration-response curves come from the screen itself.
For `CC(C)CC(COCc1ccc(Cl)cc1)N1CCN(C(=O)c2ccc(C(F)(F)F)cc2)CCC1=O` (stereo not given), the Potency entry was “inactive”.

Take `CC12CCC(C(=O)N3CCN(c4ncccn4)CC3)(c3nc4ccccc4nc31)C2(C)C` (stereo not given): the Potency entry was “inactive”.

On to `CC(C)C(NC(=O)c1c(F)cccc1F)C(=O)NCc1ccncc1` (stereo not given), for which the Potency entry was “inactive”.

Regarding `CC(=O)Nc1ccc(S(=O)(=O)N2CCn3cccc3C2C)cc1` (stereo not given), the Potency result is “inactive”.

Take `O=C(CCCc1ccccc1)NCc1ccccc1`: the Potency entry is “inactive”.

On to `CN(C)c1nnnn1-c1ccc(Cl)cc1`, for which the Potency entry is “inactive”.

With `COc1ccc(CNc2nccs2)cc1`, the Potency entry was “inactive”.

On to `NC(=O)CSc1nnc(NC(=O)c2ccc3ccccc3c2)s1`, for which the Potency is 3160 nM (active).

As for `Cc1ccccc1-c1nc(C#N)c(NCc2ccco2)o1`, the Potency result is “inactive”.

On to `CC(OC(=O)c1cc2ccccc2o1)C(=O)Nc1ccc(N2CCOCC2)cc1` (stereo not given), for which the Potency entry was “inactive”.

For the compound `O=C(O[C@@H]1[C@H](Cc2ccccc2)NS(=O)(=O)[C@H]2C[C@@H]3C=C[C@]12O3)c1ccccc1Br`, the Potency result is “inactive”.

Turning to `N#Cc1c(NC(=O)C2CC(Cl)=CCC2C(=O)O)sc2c1CCCCC2` (stereo not given), the Potency result was “inactive”.

As for `Nc1ncc(-c2cc3ccccc3oc2=O)s1`, the Potency was 2510 nM (active).

Take `COc1ccc(-c2csc(Cc3nc(O)cs3)n2)cc1`: the Potency was 3550 nM (active).

Take `CC(OC(=O)/C=C/c1ccccc1)C(=O)NC1CCCCC1C` (stereo not given): the Potency result is “inactive”.

`Cc1ccc(-c2csc(-c3c[nH]c4ccccc34)n2)cc1`: the Potency is 1000 nM (active).

As for `CCOC(=O)C1CCCN(C(=O)c2ccc(C)c(S(=O)(=O)N3CCCCC3)c2)C1` (stereo not given), the Potency result is “inactive”.

In the case of `CCOc1ccc(C(=O)Nc2nccs2)cc1[N+](=O)[O-]`, the Potency entry was “inactive”.

For the compound `O=C1CC[C@H](O)CCN1[C@H](CSc1ccc(Br)cc1)Cc1ccccc1`, the Potency entry was “inactive”.

Consider `CCOc1ccc(C(=O)NC2CCN(CC(=O)NCc3cccs3)CC2)cc1`, for which the Potency entry was “inactive”.

Take `Cc1cccc(NC(=O)c2ccc3ccccc3n2)n1`: the Potency was 3160 nM (active).

For `O=C(NCCN1CCOCC1)c1cccc(S(=O)(=O)Nc2ccc(F)cc2)c1`, the Potency entry is “inactive”.

In the case of `COc1cccc(CNC(=O)COC(=O)CN2C(=O)NC3(CCCCC3C)C2=O)c1` (stereo not given), the Potency entry is “inactive”.

With `CCCCCCOC(=O)NCC(O)c1ccccc1` (stereo not given), the Potency was 3980 nM (active).

For the compound `COc1cccc(CC(=O)Nc2ccc(-c3csc(C)n3)cc2)c1`, the Potency entry is “inactive”.

`COc1ccccc1NC(=O)CSc1nnc(CNC(=O)c2ccccc2F)o1`: the Potency entry is “inactive”.

Turning to `Cc1cccc(-n2ncc3c(N4CCc5ccccc54)ncnc32)c1`, the Potency was 1580 nM (active).

Regarding `COCCNc1nnc(SCC(=O)NNC(=O)c2ccco2)s1`, the Potency entry was “inactive”.

For the compound `CCCc1nc2ccccc2c(=O)n1NC(=O)c1c(O)c2ccccc2[nH]c1=O`, the Potency entry was “inactive”.

With `COc1cc2ccccc2cc1C(=O)Nc1nc(C)c(C(C)=O)s1`, the Potency is 3980 nM (active).

As for `COc1ccc(-c2noc(CNC(=O)C(C)Oc3ccccc3)n2)cc1` (stereo not given), the Potency entry is “inactive”.

As to `N/C(=N\OC(=O)c1cc(-c2ccccc2)nc2ccccc12)c1ccncc1`, the Potency result was “inactive”.

Turning to `CC(C)n1ncc2c(C(=O)Nc3ccc(CC#N)cc3)cc(C3CC3)nc21`, the Potency entry is “inactive”.

On to `COc1cccc(C(=O)Nc2cc3c(cc2Br)OCCCO3)c1`, for which the Potency is 2820 nM (active).

With `Cc1ccc(-c2noc(CC(c3ccccc3)c3ccccc3)n2)cc1`, the Potency result was “inactive”.

As to `CCN(CC)S(=O)(=O)c1ccc(N2CCOCC2)c(NC(=O)C(C)Oc2ccc(F)cc2)c1` (stereo not given), the Potency entry was “inactive”.

Turning to `COc1cc2ccccc2cc1C(=O)Nc1ccncc1`, the Potency entry is “inactive”.

On to `Cc1ccccc1NC(=O)NNC(=O)OC(C)(C)C`, for which the Potency entry was “inactive”.

In the case of `COc1ccc(-c2nnc(SCC(=O)c3cccs3)o2)c(OC)c1`, the Potency is 2240 nM (active).

In the case of `O=C(Cn1c(-c2cncs2)nc2ccccc21)NC1CCCC1`, the Potency result is “inactive”.

Consider `COc1ccc([C@H]2CC(=O)C=C(c3ccc(OC(F)(F)F)cc3)C2)cc1OC`, for which the Potency result is “inactive”.

As to `O=C(O)Cc1sc(-c2ccccc2)nc1-c1cccs1`, the Potency result was “inactive”.

As for `CC(=O)NC12CC3CC(C1)CC(C(=O)N1CCN(C(=O)c4ccco4)CC1)(C3)C2`, the Potency result is “inactive”.

On to `CC(=O)c1sc(NC(=O)C2=NN(c3ccccc3)C(=O)CC2)nc1C`, for which the Potency entry was “inactive”.

Consider `O=C(Nc1ccc2c(c1)OCO2)C1CC(c2c(F)cccc2Cl)=NO1` (stereo not given), for which the Potency was 3980 nM (active).

On to `CCOc1ccccc1-c1cc(C(=O)N2CCOCC2)c2ccccc2n1`, for which the Potency entry is “inactive”.

Turning to `CCOc1cc(/C=C/C(=O)OCC(=O)NCCN2C(=O)CSC2=O)ccc1OCC(C)C`, the Potency result is “inactive”.

Turning to `Cc1cc(NC(=O)c2ccc(F)cc2)ccc1NC(=O)c1ccco1`, the Potency result is “inactive”.

As for `COc1ccc(C(=O)NCc2ccc(C)cc2)cc1S(=O)(=O)N1CCCC1`, the Potency entry is “inactive”.

In the case of `COC(=O)CNS(=O)(=O)c1ccc(Cc2ccc(S(=O)(=O)NCC(=O)OC)cc2)cc1`, the Potency is 631 nM (active).

Turning to `COc1ccccc1C(=O)Nc1ccc(OCC(=O)N2CCCCC2)cc1`, the Potency entry was “inactive”.

For the compound `COc1cc2c(cc1OC)CN(C(C)C(=O)Nc1cccc(S(=O)(=O)N3CCOCC3)c1)CC2` (stereo not given), the Potency entry is “inactive”.

With `COc1ccc(S(=O)(=O)N2CCOCC2)cc1NC(=O)Cc1coc2cc(C)ccc12`, the Potency entry was “inactive”.

In the case of `COc1cc(-c2nnn(CC(=O)NCc3ccccc3)n2)cc(OC)c1OC`, the Potency result was “inactive”.

With `Cc1c(C)c(C)c(S(=O)(=O)N2CCC3(CC2)OCCO3)c(C)c1C`, the Potency result is “inactive”.

`CCCCCCCCC(=O)NCCOc1ccccc1`: the Potency result is “inactive”.

In the case of `Cn1c(=NC(=O)C2CC2)sc2cc(F)cc(F)c21`, the Potency entry was “inactive”.

Take `CCN(CC)S(=O)(=O)c1ccc2[nH]c(=O)cc(C(=O)N(C)C3CCS(=O)(=O)C3)c2c1` (stereo not given): the Potency result is “inactive”.

Consider `O=C(Nc1ccccc1)N1CCC(C(=O)N2CCN(Cc3ccccc3)CC2)CC1`, for which the Potency entry was “inactive”.

Take `O=C(Nc1sc2c(c1C(=O)O)CCC2)c1ccccc1F`: the Potency entry was “inactive”.

For the compound `CCOC(=O)c1ccc(NC(=O)Cc2cccs2)cc1`, the Potency is 3550 nM (active).

In the case of `CC(C)n1c(=O)[nH]c2cc(C(=O)Nc3ccccc3)ccc21`, the Potency entry was “inactive”.

Regarding `COc1ccc(/C=N/Nc2cc(N3CCOCC3)nc(C)n2)c(OC)c1`, the Potency entry was “inactive”.

For the compound `CCS(=O)(=O)n1nc(-c2ccc(OC)cc2)nc1SC`, the Potency result is “inactive”.

In the case of `O=C(Nc1ccccc1)c1nnsc1S(=O)(=O)c1ccc(Cl)cc1`, the Potency result is “inactive”.

Consider `CC(C)CNC(=O)c1cc(-c2ccc(Br)cc2)on1`, for which the Potency is 3160 nM (active).

As for `O=C(Nc1cccc(F)c1)NC1CCCCCCC1`, the Potency is 2510 nM (active).

Consider `COc1ccc([C@H]2CC(=O)C=C(/C=C/c3ccccc3)C2)cc1`, for which the Potency result was “inactive”.

`COc1cccc(-c2ccc3c(c2)S(=O)(=O)c2cccc(C(=O)O)c2C3=O)c1OC`: the Potency result is “inactive”.

Regarding `O=C(OCc1ccc([N+](=O)[O-])cc1)c1ccccn1`, the Potency entry was “inactive”.

Take `COc1cc(/C=N/N2CCN(c3ccccc3)CC2)ccc1OC(C)=O`: the Potency result is “inactive”.

`Cc1ccn(-c2cccc(-n3ccc(C)n3)n2)n1`: the Potency is 3160 nM (active).

As to `Cc1ccc(NC(=O)C(c2ccccc2)N2CCN(C(=O)c3ccco3)CC2)cc1` (stereo not given), the Potency entry was “inactive”.

Regarding `CCCc1nc2ccccc2c(=O)n1/N=C/c1ccc(O)c(O)c1`, the Potency entry was “inactive”.

Consider `CCn1c(SCC(=O)Nc2ccc3c(c2)OCCO3)nnc1-c1ccncc1`, for which the Potency entry was “inactive”.

Regarding `CC(=O)NC(NC(=S)Nc1c(C)n(C)n(-c2ccccc2)c1=O)C(Cl)(Cl)Cl` (stereo not given), the Potency result was “inactive”.

As to `COc1ccc(NC(=O)c2ccc(C#CC(C)(C)O)cc2)cc1`, the Potency entry is “inactive”.

Consider `CCOc1cccc(/C(O)=C2/C(=O)C(=O)N(CCOC)C2c2ccncc2)c1` (stereo not given), for which the Potency entry is “inactive”.

In the case of `COCCn1cnnc1SCC(=O)Nc1cccc(S(=O)(=O)N2CCCCC2)c1`, the Potency entry is “inactive”.

With `O=C(CSc1nnc2n1CCCN2)c1ccccc1`, the Potency result is “inactive”.

In the case of `O=C(COC(=O)c1ccccc1Br)Nc1nnc(-c2ccccc2)o1`, the Potency result is “inactive”.

As to `CC(C)n1ncc2c(C(=O)NCc3ccccc3CN(C)C)cc(C3CC3)nc21`, the Potency entry is “inactive”.

For `Cc1c(C(=O)NNC(=O)c2ccncc2)oc2ccccc12`, the Potency result is “inactive”.

`CC(=O)c1c(C)[nH]c(C(=O)OCC(=O)Nc2c(C)cccc2C)c1C`: the Potency entry is “inactive”.

Take `Nc1ncc(CN2CCCC(C(=O)Nc3ccc(-c4ccco4)cc3)C2)cn1` (stereo not given): the Potency result was “inactive”.

As to `CCC(=O)Nc1ccc2c(c1)nc(CCN1CCN(c3ccccn3)CC1)n2C`, the Potency entry was “inactive”.

With `Cc1cccc(NC(=O)CN2CCN(C(=O)C3CCN(C(=O)/C=C/c4ccccc4)CC3)CC2)c1C`, the Potency entry was “inactive”.

As for `CCOC(=O)c1ccc(NC(=S)Nc2cc(C)cc(C)n2)cc1`, the Potency result was “inactive”.

`COc1cc2ccccc2cc1C(=O)Nc1ccc(NC(=O)c2cccs2)cc1`: the Potency entry was “inactive”.

`COc1ccc(/C=N/NC(=O)Nc2ccc3nsnc3c2)c(OC)c1`: the Potency result is “inactive”.

For the compound `Cc1ccc(OCCC(=O)Nc2ccc(S(=O)(=O)Nc3nccs3)cc2)cc1`, the Potency result is “inactive”.

Turning to `Cc1ccc(OCc2nc3ccccc3n2C)cc1`, the Potency is 3550 nM (active).

Turning to `O=C(Nc1ccc([N+](=O)[O-])cc1)OCCc1ccccn1`, the Potency is 3550 nM (active).

With `COC(=O)c1cccc(NC(=O)c2cccc(N3C(=O)CCC3=O)c2)c1`, the Potency entry is “inactive”.

On to `Nc1c(N(CCCO)C(=O)C2CCCC2)c(=O)[nH]c(=O)n1Cc1ccccc1`, for which the Potency result was “inactive”.

`Cc1ccc(S(=O)(=O)N2CCOCC2)cc1NC(=O)COC(=O)c1cnccn1`: the Potency result was “inactive”.

For the compound `CN(CC(=O)Nc1ccc(Cl)c(C(F)(F)F)c1)C(=O)CCC(=O)c1ccccc1`, the Potency entry was “inactive”.

As to `COC(=O)/C(=C1\Oc2ccc(C(C)(C)C)cc2S1)C(F)(F)F`, the Potency was 3550 nM (active).

Regarding `Cc1ccc(N/N=C2\COC(C)(C)CC2=O)cc1`, the Potency is 2820 nM (active).

For the compound `CCC(=O)NC(=S)Nc1ccc(NC(=O)c2ccco2)c(Cl)c1`, the Potency result was “inactive”.

For the compound `Cc1ccc(S(=O)(=O)CCC(=O)OCC(=O)NCCc2ccc(S(N)(=O)=O)cc2)cc1`, the Potency result is “inactive”.

Consider `Cc1c(CCC(=O)O)c(=O)oc2cc3occ(-c4ccccc4)c3cc12`, for which the Potency result was “inactive”.

In the case of `CC(Oc1ccc(Br)cc1)C(=O)NC1CCCCCC1` (stereo not given), the Potency entry is “inactive”.

With `C/C(=N\Nc1ncc(Cl)cc1Cl)c1cccs1`, the Potency is 1780 nM (active).

Regarding `O=C(Nc1nc(-c2ccc(-c3ccccc3)cc2)cs1)c1cnccn1`, the Potency entry is “inactive”.
